ChEMBL document CHEMBL1157539, “Thousands of chemical starting points for antimalarial lead identification” (Nature, 2010)

Assays:
Format in all cases: functional
Plasmodium falciparum [1] = experiment: GSK_TCMDC: Inhibition of Plasmodium falciparum 3D7 in whole red blood cells, using parasite LDH activity as an index of growth. Test compounds present at 2uM
Plasmodium falciparum [2] = experiment: GSK_TCMDC: Inhibition of Plasmodium falciparum Dd2 in whole red blood cells, using parasite LDH activity as an index of growth. Test compounds present at 2uM
HepG2 = experiment: GSK_TCMDC: Percent inhibition of human HepG2 cell line. Test compounds present at 10uM.

Row | SMILES | Inhibition (Plasmodium falciparum [1]) [%] | Inhibition (Plasmodium falciparum [2]) [%] | Inhibition (HepG2) [%]
1 | COc1ccccc1NC(=O)Nc1cccc(-c2ccc(-c3nc4cccc(C)c4[nH]3)s2)c1 | 100 | 46 | 19
2 | O=C1C[C@@H]([S+]([O-])Cc2nccs2)N1CCOCCCCCCc1ccc(Cl)cc1 (stereo partly specified) | 91 | 0 | 0
3 | CN1CCC(NCc2cccc(-c3nn(C)c4nc(NC5CCCC5)ncc34)c2)CC1 | 98 | 44 | 1
4 | Cc1ccc2[nH]c(-c3ccc(C=CC(=O)NCc4ccc(Cl)c(Cl)c4)cc3)nc2c1 | 96 | 18 | 5
5 | CN(C)C(=O)C(CC(=O)NCc1ccccc1Cl)N(C)C.CN(C)C(=O)CC(C(=O)NCc1ccccc1Cl)N(C)C.O (stereo unspecified) | 96 | 2 | 7
6 | O=C(Cn1c(SCc2cccc(F)c2F)cc(=O)c2ccccc21)N(Cc1ccc(-c2ccc(C(F)(F)F)cc2)cc1)C1CCN(CCO)CC1 | 89 | 81 | 50
7 | Cc1ccc(Nc2nccc(NCC(O)c3cccc(C(F)(F)F)c3)n2)cc1 (stereo unspecified) | 99 | 74 | 19
8 | NC(=O)C1CCN(Cc2ccc(-c3ccc(-c4nc5cc(F)ccc5[nH]4)cc3)cc2)CC1.O=C(O)C(F)(F)F | 100 | 100 | 12
9 | CC(C)N1CCC(Oc2ccc(CN3CCN(C(c4ccccc4)c4ccc(Cl)cc4)CC3)cc2)CC1.Cl (stereo unspecified) | 97 | 46 | 44
10 | CN(C)CCCNc1ncnc2c1[nH]c1ccc(F)cc12 | 100 | 0 | 14
11 | COc1ccccc1C1CCN(C2CCC(NC(=O)/C=C/c3cccc(C(F)(F)F)c3)CC2)CC1 (stereo unspecified) | 99 | 34 | 38
12 | COc1cccc(C(=O)C2CC2CN(C)CCC(O)c2ccc(Cl)c(Cl)c2)c1 (stereo unspecified) | 99 | 95 | 17
13 | O=C(NCc1ccc(C(F)(F)F)cc1)c1cccc(-c2nnc(-c3cccc(-c4cncnc4)c3)o2)c1 | 96 | 79 | 13
14 | CNCCNCc1ccc(-c2ccc(-c3nc4ccccc4[nH]3)s2)cc1.O=C(O)C(F)(F)F | 99 | 15 | 11
15 | O=C(Nc1cccc(F)c1)c1ccc(C(=O)NC2CCN(CC3CCCCC3)C2)cc1.O=C(O)C(F)(F)F (stereo unspecified) | 96 | 15 | 16
16 | O=C(CCc1ccccc1)NC(c1ccc(Cl)cc1)c1ccc2cccnc2c1O (stereo unspecified) | 95 | 49 | 59
17 | CC1(C)N=C(N)N=C(N)N1c1cccc(I)c1.Cl | 95 | 85 | 68
18 | CCCCOc1ccc(-n2c(Nc3ccccc3)nc3cc(S(N)(=O)=O)ccc32)cc1 | 90 | 72 | 0
19 | CN(C)c1ccc(C=Cc2nc(=O)c3ccccc3o2)cc1 | 96 | 97 | 6
20 | CCCC(=O)Nc1ccc(OCCCN(Cc2ccccc2F)c2ccc(C#N)c(C(F)(F)F)c2)cc1 | 89 | 93 | 7
21 | CCCCCCN(CCCCCC)CCCCNc1c2ccc(Cl)cc2nc2ccc(OC)cc12.Cl | 100 | 94 | 65

Row | SMILES | Inhibition (Plasmodium falciparum [1]) [%] | Inhibition (Plasmodium falciparum [2]) [%] | Inhibition (HepG2) [%]
22 | CCc1ccccc1-c1csc(C(=O)NCC2CCN(Cc3ccc(C(C)(C)C)cc3)C2)c1.O=C(O)C(F)(F)F (stereo unspecified) | 90 | 15 | 25
23 | O=C(O)C(F)(F)F.c1cncc(CCNCc2cccc(-c3ccc(-c4nc5ccccc5[nH]4)s3)c2)c1 | 100 | 97 | 8
24 | O=C(NCC(NCCCNc1cc(=O)c2ccccc2[nH]1)c1cc(Br)cc(Br)c1)C1=CCCC1 (stereo unspecified) | 96 | 48 | 0
25 | O=S(=O)(Nc1cccc(CCN2CCC(N3CCCCC3)CC2)c1)c1ccc(-c2ccccc2)cc1 | 100 | 49 | 76
26 | CCNC[C@H]1CCCN1CCOc1ccc(-n2cnc3cc(-c4ccc(Cl)cc4)sc3c2=O)cc1OC.O=C(O)C(F)(F)F | 97 | 39 | 53
27 | CCCC(C(=O)OCCNC)(c1ccccc1)c1ccccc1.Cl | 98 | 96 | 7
28 | CN(C)Cc1cccc(-c2ccc(NC(=O)c3ccc4c(=O)n(Cc5ccoc5)cnc4c3)cc2)c1 | 98 | 9 | 54
29 | COc1ccc2[nH]ccc(=NN=Cc3ccccc3F)c2c1 | 100 | 98 | 23
30 | Cl.O=C(Nc1cccc(Cl)c1)OC1CCCN2CCCCC12 (stereo unspecified) | 85 | 0 | 6
31 | Cc1[nH]c(C)c(-c2ccc(OCc3cc(F)cc(F)c3)nc2)c(=O)c1Br | 98 | 97 | 37
32 | COc1cccc(C(=O)NC(c2ccc(Cl)cc2Cl)c2cc(Cl)c3cccnc3c2O)c1 (stereo unspecified) | 100 | 76 | 37
33 | Cc1ccc(C(=O)c2oc3ccc4c(C)cc(=O)oc4c3c2C)cc1 | 86 | 48 | 0
34 | Cl.Nc1nc(N)c2c(Cl)c(N(Cc3ccccc3)Cc3ccccc3)ccc2n1 | 96 | 2 | 66
35 | O=C(Cn1c(=O)cnc2ccccc21)Nc1cccc(C(=O)Nc2cccc(C(F)(F)F)c2)c1 | 90 | 66 | 0
36 | CCN(CC)CCCC(C)N/C(=N\c1ccccc1Br)Nc1ccc(C#N)cc1O (stereo unspecified) | 89 | 0 | 4
37 | Cc1cc(-c2ccc3c(c2)CCN(CCC2CCC(NC(=O)/C=C/c4cccc(Cl)c4)CC2)CC3)on1.Cl (stereo unspecified) | 100 | 49 | 16
38 | COCCNCc1ccc(-c2ccc3c(Nc4ccc(F)cc4Cl)ccnc3c2)o1 | 100 | 100 | 22
39 | Cc1nc2c(Nc3nc(-c4ccncc4)cs3)ncnc2n1-c1ccccc1Cl | 97 | 96 | 14
40 | NC1CCCN(Cc2ccc(-c3cccc(-c4nc5cc(F)ccc5[nH]4)c3)cc2)C1.O=C(O)C(F)(F)F (stereo unspecified) | 100 | 75 | 54
41 | COc1ccc2[nH]c(C)cc(=NN=Cc3ccc(F)cc3)c2c1 | 100 | 99 | 5
42 | CCCCN(Cc1cc(Cl)c(OC)c(OC)c1)c1ccc(C(O)(C(F)(F)F)C(F)(F)F)cc1.O=C(O)C(F)(F)F | 98 | 73 | 3

Row | SMILES | Inhibition (Plasmodium falciparum [1]) [%] | Inhibition (Plasmodium falciparum [2]) [%] | Inhibition (HepG2) [%]
43 | Nc1c2c(nc3ccc(Oc4ccc(Br)cc4Br)cc13)CCCC2 | 99 | 47 | 33
44 | CCCCC(CC)C(=O)C(NC(=O)[C@H](CSC(c1ccccc1)(c1ccccc1)c1ccccc1)NC(=O)OC(C)(C)C)C(=O)OC (stereo partly specified) | 88 | 31 | 8
45 | CN1CCN(c2cccc(-c3nnc(-c4cccc(OCC(=O)NCc5ccc(C(F)(F)F)cc5)c4)o3)c2)CC1 | 98 | 86 | 10
46 | Cc1cccc2nc(-c3ccc(-c4ccc(CN5CCN(CC6CCCN(C)C6)CC5)cc4)cc3)[nH]c12.O=C(O)C(F)(F)F (stereo unspecified) | 100 | 99 | 91
47 | Fc1ccc2[nH]c(-c3ccc(-c4ccc(CNCc5cnn(-c6ccccc6)n5)cc4)cc3)nc2c1.O=C(O)C(F)(F)F | 98 | 47 | 41
48 | Cc1ccccc1Nc1nc(NCc2ccccc2)nc2ccccc12 | 88 | 35 | 39
49 | Cc1ccc(S(=O)(=O)c2nc(S(=O)(=O)c3ccccc3)sc2NCC2CCCO2)cc1 (stereo unspecified) | 88 | 17 | 4
50 | Cl.c1ccc2c(C3CCN(CCCCOc4ccc5c(c4)CCN(CC4CC4)CC5)CC3)c[nH]c2c1 | 99 | 97 | 74
51 | Nc1nc(N)c2c(Oc3cccc4ccccc34)cccc2n1 | 96 | 10 | 42
52 | O=C(NCCN1CCC(NC(=O)c2ccc(-c3ccccn3)s2)CC1)c1ccc(Cl)c(Cl)c1.O=C(O)C(F)(F)F | 97 | 48 | 24
53 | Clc1cccc(Nc2ccc3c(N4CCCCC4)ncnc3n2)c1 | 97 | 93 | 54
54 | CC(c1cccc(Nc2nccc(-c3c(-c4cccc(NC(=O)c5c(F)cccc5F)c4)nn4ccccc34)n2)c1)S(C)(=O)=O (stereo unspecified) | 98 | 99 | 76
55 | O=C(/C=C/c1ccc(Cl)c(Cl)c1)N1CCC(CCN2CCC(c3c[nH]c4cc5c(cc34)OCO5)CC2)CC1 | 99 | 65 | 46
56 | CCN(CC)CCN(Cc1ccc(-c2ccc(C(F)(F)F)cc2)cc1)C(=O)c1ccc(-c2ccc(NC(=O)OC)cc2C)cc1 | 93 | 42 | 66
57 | COCCSc1nc2scc(C)c2c(=O)n1Cc1cccc(OC)c1 | 92 | 33 | 0
58 | C[C@@H](CC1CCCCC1)OC(=O)N[C@H]1CCN(C#N)C1 | 95 | 83 | 7
59 | Cl.Nc1c2c(nc3ccc(NC(=O)CCCCCc4ccccc4)cc13)CCCC2 | 100 | 36 | 32
60 | Cc1cccc2nc(-c3ccc(-c4ccc(NC(=O)Nc5ccc(Cl)c(Cl)c5)cc4)s3)[nH]c12 | 100 | 100 | 100
61 | NC1CCN(c2nc(NCCc3ccc(O)cc3)nc(NCc3ccccc3-c3ccc(C(F)(F)F)cc3)n2)CC1.O=C(O)C(F)(F)F | 100 | 72 | 18
62 | O=C(c1ccc(F)cc1)N1CCOC(CCN2CCC(c3ccccc3)CC2)(c2ccc(Cl)c(Cl)c2)C1 (stereo unspecified) | 88 | 84 | 29
